# Screening results from PubChem BioAssay.
# Only some compounds are listed: those with a hit (about 3% of all), similar ones and a draw of the others.
# Efa HMGR inh = inhibitors of E. faecalis class II HMGR, primary screen, biochemical, Enterococcus faecalis; HMG-CoA reductase (Enterococcus faecalis, mvaE); purified E. faecalis HMGR, NADPH absorbance 340 nm kinetic; inhibition, % at 10 µM; actives 0.41% (n = 190,000); AID 1066, 2008;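 active = inhibition above a set limit, the median over all tested compounds plus 3 SD, cut at about 9.5% in these data; inconclusive = no clear call, values can overlap the other calls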;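 note: enzyme runs in reverse so mevalonate oxidation gives rising NADPH absorbance; 0% = complete reaction with DMSO and 100% = background rate lacking mevalonate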
# L929 necroptosis = inhibitors of zVAD-triggered necroptosis, primary screen, L929 cells; L929 zVAD necroptosis rescue, ATP luminescence, 24 h; with zVAD 60 µM; viability rescue, % at 10 µM; actives 0.38% (n = 220,000);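 active = activation, scaled between plate controls, above about 75%, limit read from the data; inactive = activation under that limit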;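 note: 0% = zVAD with DMSO and 100% = DMSO alone without zVAD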
# 14-3-3 Bad inh = inhibitors of 14-3-3 zeta/Bad binding, primary screen, biochemical, TR-FRET, bovine 14-3-3 zeta. 14-3-3 protein zeta/delta (Bos taurus), P63103. actives 0.71% (n = 220,000). inhibition, % at 21.7 µM. TR-FRET 14-3-3zeta/Dy647-pBad peptide displacement, 1 h;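 active = inhibition above about 70%, limit read from the data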;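 note: 0% = full 14-3-3 plus peptide FRET controls and 100% = background without 14-3-3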
# Target sequence (P63103 whole entry, looked up): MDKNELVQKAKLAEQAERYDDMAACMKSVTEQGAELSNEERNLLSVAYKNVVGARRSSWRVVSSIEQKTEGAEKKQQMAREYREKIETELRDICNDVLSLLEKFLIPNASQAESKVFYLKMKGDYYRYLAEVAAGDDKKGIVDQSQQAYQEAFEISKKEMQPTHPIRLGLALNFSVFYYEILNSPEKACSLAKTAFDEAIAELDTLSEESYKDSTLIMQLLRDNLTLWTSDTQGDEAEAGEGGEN
# m-calpain inh = inhibitors of pig calpain II, primary screen, biochemical, fluorogenic peptide substrate, 1536-well; purified calpain II, 30 min; actives 0.37% (n = 220,000); inhibition, % at 16 µM;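 active = inhibition above about 50%, limit read from the data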
# TNF necrop inh = inhibitors of TNF-alpha triggered necroptosis, primary screen, cell-based, Jurkat FADD-/-, single concentration. actives 0.068% (n = 220,000). Jurkat FADD-/- TNF necroptosis rescue, ATP luminescence, 24 h; 0 = TNF only, 100 = no-TNF cells. AID 463075, 2010. activation (protection from cell death), % at 10 µM;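 active = activation, meaning protection from cell death, of at least 50% relative to plate controls; inactive = activation below 50%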;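 note: necroptosis triggered by 40 ng/mL TNF-alpha added together with compound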
# ROMK primary = ROMK potassium channel modulators, primary screen, cell-based, thallium flux, MLSMR library. Tet-inducible ROMK, thallium flux fluorescence; actives lie on both sides. ATP-sensitive inward rectifier potassium channel 1 (Homo sapiens), P48048. B-score at 10 µM. actives 2% (n = 130,000). AID 1918, 2009;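 active = signal ratio slope over the read window, or its plate-corrected B-score, at least 3 SD from the plate mean, either direction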;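 note: B-score of the F/F0 ratio slope over 7 to 12 s after thallium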
# Target sequence (P48048 whole entry, looked up): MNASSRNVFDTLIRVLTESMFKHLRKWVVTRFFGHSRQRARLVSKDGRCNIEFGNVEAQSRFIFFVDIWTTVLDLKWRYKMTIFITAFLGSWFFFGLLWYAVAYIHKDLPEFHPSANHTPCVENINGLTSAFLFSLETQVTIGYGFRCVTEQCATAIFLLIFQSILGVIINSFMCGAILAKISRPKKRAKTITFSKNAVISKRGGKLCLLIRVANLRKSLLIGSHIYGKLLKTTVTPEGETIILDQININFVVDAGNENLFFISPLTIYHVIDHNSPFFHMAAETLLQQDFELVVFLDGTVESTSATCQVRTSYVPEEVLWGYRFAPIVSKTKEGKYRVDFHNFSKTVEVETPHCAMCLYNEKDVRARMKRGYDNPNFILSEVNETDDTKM
# ROMK hit retest = ROMK channel modulator hit retest, confirmation, cell-based, thallium flux, duplicate, resupplied hits. normalized thallium flux (F/F0 slope) at 10 µM. fluorescence ratio; active compounds read low. shares compounds with ROMK primary. actives 54% (n = 3,000);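 active = Flux at 10 µM at least 3 SD below or above vehicle control mean in one or both replicates; inconclusive = no clear call, values can overlap the other calls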
# The depositor's hits bear a star; i = inactive; ? = inconclusive; . = no result given.
SMILES,Efa HMGR inh,L929 necroptosis,14-3-3 Bad inh,m-calpain inh,TNF necrop inh,ROMK primary,ROMK hit retest
COc1ccc(C2=C(SC)CC2=NC(C)(C)C)cc1,0.8,0.6,0.5,17.3,1.9,-4.74*,0.0457*
COc1ccc(C(=O)n2nc(C)cc2Nc2ccccc2)cc1,1.4,1.4,-4.2,-23.7,3.5,1.75*,?
Cc1ccc(N2CCN(C(=O)CN3C(=O)c4ccccc4C3=O)CC2)cc1,0.2,-0.7,-21.5,1.5,-0.7,1.89*,0.0738
COc1ccc(C(CNC(=O)c2cccc(N(C)C)c2)N2CCCC2)cc1 (centres undefined),-5.6,-0.1,-13.1,-64.5,-5.4,.,.
CCNC(=S)N/N=C/c1cc(C)n(-c2ccc(Cl)cc2)c1C,1.9,-0.6,-4.7,-29.8,-3.7,3.01*,0.0844
C=CCN1C(=O)/C(=C2/Sc3ccc(OC)cc3N2C)SC1=Nc1cccc(O)c1,-3.0,-1.1,19.6,-73.1,2.1,-0.233,.
CCN1CCN(C(=S)c2ccc([N+](=O)[O-])cc2)CC1,-1.0,1.2,-1.4,-2.7,2.2,.,.
Cn1c(SCc2nnc3n2CCCCC3)nc2ccccc21,-4.5,-0.3,-3.8,-6.8,-0.9,.,0.0812
CCOc1cc(/C=N/NC(=O)c2ccc(-c3csc(Nc4ccc(C)cc4)n3)cc2)ccc1OCC(=O)O,-6.6,1.0,75.0*,-139.8,1.0,3.28*,?
CCN(CC)S(=O)(=O)c1cc(Br)ccc1OC,-5.6,0.8,-0.1,9.2,0.2,-0.273,.
Cc1ccc(C(=O)COC(=O)C2CC(=O)N(c3nc(-c4ccccc4)cs3)C2)cc1 (centres undefined),4.1,-0.3,5.1,36.7,0.3,0.325,.
COc1ccc(-c2nnc(Nc3ccc(CC(N)=O)cc3)c3ccccc23)cc1,-5.9,40.5,12.4,-17.7,-5.1,.,.
N#Cc1c(N)nc(SCc2ccncc2)c(C#N)c1-c1cccs1,-3.7,2.5,-5.5,-38.1,-1.5,.,.
COC(=O)Cc1c(C)nc2nc(NCc3cccc([N+](=O)[O-])c3)[nH]n2c1=O,-0.1,0.0,-0.3,7.6,0.1,0.288,.
O=C(O)c1ccc(/C=N/Nc2cccc(C(F)(F)F)c2)cc1,-3.6,3.0,-2.6,-25.3,-1.1,0.0205,.
O=C1c2ccccc2C(=O)N1CCCCSc1nc2ccccc2c(=O)n1CCCN1CCOCC1,2.5,-2.6,-0.6,11.2,2.5,-3*,0.0536*
CCCOc1ccc(/C=N\NC(=O)CCc2n[nH]c(=O)[nH]c2=O)cc1OC,-5.8,0.5,8.1,27.8,0.0,3.38*,0.0894
CCOC(=O)C(C)Oc1cccc2c(=O)n(CC(=O)NCc3ccccc3)ccc12 (centres undefined),.,-0.3,5.6,-3.4,-15.9,1.94,.
CC1CN(C(=O)C2(C)CC2(Cl)Cl)CC(C)O1 (centres undefined),1.1,0.8,-0.5,5.9,0.1,0.0928,.
COC(=O)c1sc2nc(C)nc(SCC(=O)C(C)(C)C)c2c1C,-6.9,0.6,6.5,20.9,1.5,.,.
CCN(CC(=O)Nc1cccc(OC)c1)CC(=O)Nc1ccc(C)cc1Cl,-6.6,1.6,29.4,0.3,0.2,-0.38,.
O=S(=O)(c1cccs1)N1CCN(CC(O)COc2cccc(Br)c2)CC1 (centres undefined),-4.2,-1.3,60.4,-2.1,-0.3,0.092,.
N#C/C(=C/c1ccc(N2CCOCC2)o1)c1ccc(Cl)cc1,-6.1,0.8,6.6,22.1,-5.3,.,0.0514*
O=C(O)c1ccc(N=NN2CCCCCC2)cc1,-2.4,0.4,-4.6,4.9,2.0,-0.23,.
COc1ccc(N(CC(=O)Nc2ccc(F)cc2)S(=O)(=O)c2ccccc2[N+](=O)[O-])c(OC)c1,4.8,0.6,-6.2,-36.7,1.8,-1.72,.
SMILES,Efa HMGR inh,L929 necroptosis,14-3-3 Bad inh,m-calpain inh,TNF necrop inh,ROMK primary,ROMK hit retest
Cn1c(=O)n(C)c2cc([N+](=O)[O-])c(N3CCN(S(C)(=O)=O)CC3)cc21,-2.4,1.7,-9.7,10.5,1.9,-1.22,.
CCOC(=O)C1=C(COc2ccc(C)cc2)NC(=O)NC1c1cc(C)ccc1C (centres undefined),-3.6,0.8,-0.8,6.7,1.4,.,.
O=C(O)CCCN1C(=O)/C(=C/c2cn(-c3ccccc3)nc2-c2cccs2)SC1=S,-1.1,-1.3,67.8,30.6,-0.9,-3.45*,?
NS(=O)(=O)c1cc(C(=O)N2CCc3ccccc32)c(Cl)cc1Cl,-9.7,-0.3,-9.2,-2.4,-6.4,0.609,.
C[C@@H]1NC(=O)[C@H](CCC(=O)O)NC(=O)c2cc([N+](=O)[O-])cc(F)c2NCCC[C@@H](C(N)=O)NC1=O,-1.7,1.9,-0.5,4.8,2.1,-0.404,.
Cc1cc(/C=N/NC(N)=S)c(C)n1-c1ccc(Cl)c(Cl)c1,3.5,-0.2,-7.6,10.2,-5.8,-0.45,.
COc1ccc(OC)c(C2=NOC(C(=O)NCc3ccccn3)C2)c1 (centres undefined),-5.2,-0.3,1.1,-32.9,-1.6,.,0.0759
Cc1ccc(S(=O)(=O)c2ccc(Oc3cccc(C)c3)cc2)cc1,-2.2,0.6,13.9,23.4,-1.8,.,.
O=C(NCc1ccccn1)C1CC(c2ccccc2O)=NO1 (centres undefined),3.7,-0.6,-18.9,-7.5,1.1,2.56*,0.0877
N#C/C(=C\c1ccncc1)c1nc2ccccc2[nH]1,-1.5,-1.1,-8.6,25.3,-8.1,-5.24*,0.0511*
O=C(Cn1cc(C(F)(F)F)ccc1=O)Nc1ccccc1,.,-0.3,-2.5,-6.2,0.9,.,.
O=C1OCc2cccc([N+](=O)[O-])c21,0.6,1.0,2.9,-3.6,0.6,0.00367,.
O=C(O)C1CC=CCC1C(=O)c1ccccc1 (centres undefined),-8.6,0.9,1.8,20.4,1.1,3.41*,0.0811
Cc1ccc(CN2C3CCCC2CC(NC(=O)c2ccc(C)cc2)C3)cc1 (centres undefined),-0.2,0.9,-0.7,-23.5,0.8,-2.75*,0.0558*
COc1cc(C(=O)Nc2ccc3oc(-c4cccnc4)nc3c2)cc(OC)c1OC,1.1,5.6,-1.7,-39.3,-0.5,-0.756,0.0791
O=C(Nc1nc2cc3c(cc2s1)OCO3)C1=COCCO1,-6.0,.,-9.2,20.7,-13.7,2.52*,0.0804
